Assay outcomes from PubChem BioAssay.
Rows were chosen to be rich in hits. Some 1.7% of all compounds tested hit in one or more screens of this group.
RecA splice inh: Mtb RecA intein splicing inhibitors, primary screen, biochemical, fluorescence, HTS; AID 2221, 2009; Protein RecA (Mycobacterium tuberculosis (strain ATCC 25618 / H37Rv)), P9WHJ3; inhibition, % (concentration not given with the values); cell-free RecA intein splicing; 290,000 tested, 0.75% active; in the data active = inhibition above about 30%;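 note: 0% = vehicle wells and 100% = reference inhibitor control wells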
Target sequence (P9WHJ3 whole entry, looked up, canonical isoform): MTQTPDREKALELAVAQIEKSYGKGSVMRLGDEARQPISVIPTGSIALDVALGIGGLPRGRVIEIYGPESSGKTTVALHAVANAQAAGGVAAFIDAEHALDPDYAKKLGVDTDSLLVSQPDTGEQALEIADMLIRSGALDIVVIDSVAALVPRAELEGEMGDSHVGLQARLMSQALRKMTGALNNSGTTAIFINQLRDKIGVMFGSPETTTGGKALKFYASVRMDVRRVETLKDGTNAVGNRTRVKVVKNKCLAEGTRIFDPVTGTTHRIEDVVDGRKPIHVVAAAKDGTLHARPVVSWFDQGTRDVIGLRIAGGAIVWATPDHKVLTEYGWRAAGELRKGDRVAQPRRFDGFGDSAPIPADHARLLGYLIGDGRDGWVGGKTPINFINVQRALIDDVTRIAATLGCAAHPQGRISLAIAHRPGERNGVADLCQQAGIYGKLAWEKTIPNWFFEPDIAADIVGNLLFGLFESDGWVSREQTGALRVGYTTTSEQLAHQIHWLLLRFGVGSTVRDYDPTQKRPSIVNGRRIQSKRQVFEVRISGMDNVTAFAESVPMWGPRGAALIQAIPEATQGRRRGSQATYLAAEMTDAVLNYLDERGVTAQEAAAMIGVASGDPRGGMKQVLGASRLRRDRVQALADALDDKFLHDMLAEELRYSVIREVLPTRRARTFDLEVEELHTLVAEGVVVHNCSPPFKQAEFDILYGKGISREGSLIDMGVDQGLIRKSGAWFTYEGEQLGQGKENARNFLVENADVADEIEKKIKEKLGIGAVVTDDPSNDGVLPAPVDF
PfHsp40 yeast: rescue of yeast from PfHsp40 toxicity, primary screen, S. cerevisiae, ATP luminescence | S. cerevisiae expressing PfHsp40, growth rescue | growth rescue, % at 12.5 µM | 340,000 tested, 0.68% active | AID 504582, 2011; in the data active = growth rescue above about 28%, passing the limit was not always enough;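 note: yeast W303a lacking pdr1 and pdr3 grown in galactose medium; growth measured after three days at 30 °C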
CCHF vOTU inh-1: CCHFV vOTU protease inhibitors, primary screen, biochemical, Pep-AMC substrate, fluorescence; 370,000 tested, 0.55% active; inhibition, % at 11.5 µM; note: 0% = vehicle wells with enzyme and 100% = no enzyme wells
Mtb hypoxia inh: PubChem AID 1159583 | M. tuberculosis hypoxia-regulated fluorescent reporter, fluorescence | fluorescence inhibition, % (test concentration not listed) | 300,000 tested, 0.1% active; in the data active = fluorescence inhibition mostly above about 23%, no sharp cut-off; inactive = mostly below about 17%
Mtb bLac sens: beta-lactam sensitization of Mtb H37Rv, H37Rv; M. tuberculosis H37Rv growth with meropenem, percent inhibition; inhibition, % at 25 µM; 330,000 tested, 0.27% active; call rule not given here;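 note: growth measured after seven days incubation then overnight dye step; 0% = bacteria only wells and 100% = bacteria with antibiotic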
CCHF vOTU inh-2: CCHFV vOTU protease inhibitors, confirmation, biochemical, Pep-AMC substrate, fluorescence | shares compounds with CCHF vOTU inh-1 | Recombinant CCHFV vOTU | inhibition, % at 11.5 µM | 1,900 tested, 17% active
Active calls of the source: *; ? = inconclusive; · = no result shown. Cut-off read from the data, not from the text of the source, unless noted: active = inhibition above about 30%; inactive = the rest.

SMILES	RecA splice inh	PfHsp40 yeast	CCHF vOTU inh-1	Mtb hypoxia inh	Mtb bLac sens	CCHF vOTU inh-2
CCc1nnc(N/N=C/c2ccccc2Cl)n1N	1.0	-1.2	84.3*	·	-2.7	-15.9
O=C1C=C(O)c2[nH]c(=O)ccc2C1=O	·	-1.2	95.5*	·	·	66.8*
CCN(CC)S(=O)(=O)c1cccc(C(=O)NN=Cc2c(C)nn(-c3ccccc3)c2Cl)c1	·	·	·	3.8	·	·
Cc1cc(C(=O)NN=C2CC(=O)CC(C)(C)C2)c(C)n1-c1ccccc1	·	·	·	-3.8	·	·
Cc1c(O)cc2n(c1=O)-c1ccccc1C2(C)C	·	1.6	-6.1	4.6	-4.7	·
CCCCCCCCN1C(=O)[C@H](CC(=O)NCc2ccc(C)o2)C[C@@]2(C(=O)OC)CC(C)(C)CC=C12	·	·	30.3*	·	·	7.3
CC1CN(C(C)CO)C(=O)c2cc(NS(=O)(=O)c3cn(C)cn3)ccc2OC1CN(C)C(=O)Nc1ccccc1 (stereo unspecified)	·	·	·	13.8	·	·
COc1cccc(NC(=O)CC(C)=NNC(=O)C2CCCCC2)c1	·	·	·	9.5	·	·
CCOC(=O)C(C)C(C)=NNc1ccc([N+](=O)[O-])cc1[N+](=O)[O-] (stereo unspecified)	·	·	·	-8.1	·	·
COC(=O)C1=C(C(=O)OC)C2Nc3ccccc3[C@@]23CC(C(=O)OC)N(C(=O)CC(C)C)C3=N1 (stereo partly specified)	·	·	·	0.4	·	·
O=c1[nH]c(=S)[nH]c2c1C(c1cccc(C(F)(F)F)c1)OC(CCc1ccccc1)C2 (stereo unspecified)	·	·	42.1*	·	·	-11.2
COC(=O)[C@]1(Cc2ccccc2)NC(c2ccc(-c3ccc(OC)cc3)cc2)C2C(=O)N(C)C(=O)C21 (stereo partly specified)	·	·	·	6.6	·	·
COc1cc(/C=C2\SC(=S)N(NS(=O)(=O)c3ccccc3)C2=O)ccc1O	2.5	-1.0	18.1	10.5	-4.3	·
S=c1nc(-c2ccccc2)[nH]c2ccc(Br)cc12	2.9	-1.9	-5.3	0.5	28.2	·
O=C(Nc1cc([N+](=O)[O-])ccc1O)NC1CCS(=O)(=O)C1 (stereo unspecified)	·	0.8	35.8*	8.0	-6.2	-6.0
COCC(=O)OC1CCn2c1nc1c2C(=O)C(C)=C(NC(C)=O)C1=O (stereo unspecified)	·	-1.3	99.8*	·	·	99.7*
CCCCCCn1cnc2c(c1=O)c1nc3ccccc3nc1n2N=Cc1ccco1	·	·	·	-12.9	·	·
COc1ccccc1C(=O)NC(=S)Nc1ccccc1N1CCCC1	·	-0.9	40.5*	·	?	11.2
Cc1ccc(S(=O)(=O)Nc2cc(Cl)c(O)c3ncccc23)cc1	-0.4	-2.4	30.3*	·	2.9	-3.3
COc1cccc(C2=Nc3cccc4cccc(c34)N2)c1	1.7	-1.4	29.9*	6.1	19.9	-20.8
CCCCCCCC/C=C\CCCCCCCC(=O)NCCc1ccc(O)c(O)c1	·	19.7	30.5*	·	6.7	26.6
O=C1c2ccccc2[C@@H]2C[C@@H](O)[C@H](Nc3cccc4ccccc34)CCN12	·	-2.2	54.3*	7.9	·	-20.6
C=C(C)COc1ccc(-c2nc(N)ncc2-c2ccc(OC)cc2)c(O)c1	4.8	·	29.8*	·	·	-8.0
Cc1cc(C(=O)N/N=C2\CC(=O)CC(C)(C)C2)c(C)n1-c1ccccc1	·	0.0	-0.7	·	-5.0	·
C#CCNC(=O)C[C@@H]1C[C@@]2(C(=O)OC)CC(C)(C)CC=C2N(CCCCCCCC)C1=O	·	·	31.0*	·	·	8.4
SMILES	RecA splice inh	PfHsp40 yeast	CCHF vOTU inh-1	Mtb hypoxia inh	Mtb bLac sens	CCHF vOTU inh-2
Cc1noc(C)c1COC(=O)CN(C)S(=O)(=O)c1ccc(Cl)cc1	-0.9	-0.8	-4.9	3.1	-3.9	·
O=C(c1ccc(Cl)c(Cl)c1)N1CCN(c2ccccn2)CC1	-0.6	1.0	4.6	13.1	-0.6	·
Nn1cnnc1N/N=C/c1cccc(Cl)c1Cl	-1.3	-0.7	60.8*	·	5.2	-1.0
CCn1nnnc1NCc1ccc(N2CCCC2)cc1	-2.1	-0.3	19.5	·	-11.7	·
CCN(CC)S(=O)(=O)c1cccc(C(=O)Nc2nnc(C)s2)c1	2.4	0.4	31.3*	-3.6	-5.2	-5.5
Nn1cnnc1N/N=C/c1ccccc1C(F)(F)F	4.2	-1.1	69.4*	·	-7.1	-10.5
OCC1OC(OCC2OC(OCC3OC(O[C@]4(CO)OC(CO)C(O)C4O)C(O)C(O)C3O)C(O)C(O)C2O)C(O)C(O)C1O (stereo partly specified)	·	·	·	2.1	·	·
CC(C)c1[nH]nc2c1C(c1cccc(C(F)(F)F)c1)N(c1ccccc1)C2=O (stereo unspecified)	·	·	34.4*	·	·	3.0
COC(=O)[C@]12C[C@H](CC(=O)NCc3cccc(C(F)(F)F)c3)C(=O)N(Cc3ccc4c(c3)OCO4)C1=C[C@H](C(C)(C)C)O[C@@H]2C	·	·	34.3*	·	·	10.8
CC(CC(=O)N1CCc2ccccc21)n1cccn1 (stereo unspecified)	-0.5	0.4	35.2*	-1.0	-2.3	-7.8
CCOC(=O)c1c2c(n(Cc3ccccc3)c1C)C(=O)C(=O)c1ccccc1-2	·	-0.6	102.3*	·	·	102.2*
COC(=O)[C@@]12C[C@@H](CC(=O)NCCC(C)C)C(=O)N(CCc3ccc(OC)c(OC)c3)C1=CCC(C)(C)C2	·	·	29.8*	·	·	1.9
Cc1cn(C(C(=O)NCCCCCCCCCCC(=O)N2CCN(C(=O)OC(C)(C)C)CC2)C(C)O)nn1 (stereo unspecified)	·	·	·	-3.4	·	·
CN(C)c1ccc(/C=C/C(=O)c2ccc(O)cc2)cc1	·	1.6	35.3*	·	·	-5.2
O=C(NCc1ccncc1)C1Cc2c(-c3ccccc3Oc3ccccc3)ccnc2O1 (stereo unspecified)	·	·	32.2*	·	·	-14.3
COc1cccc(CNC(=O)CSCc2cnn(-c3ccccc3)c2-n2cccc2)c1	10.6	5.5	36.4*	13.1	-4.8	7.0
CCOC1OC(C(N)=O)=CC(c2cn(C(C)=O)c3ccccc23)C1CCCO (stereo unspecified)	·	·	·	15.8	·	·
COc1ccc(C2C=CCN(S(=O)(=O)c3cccc4cccnc34)C(C)C(=O)N2Cc2ccc(F)cc2)cc1 (stereo unspecified)	·	·	·	-4.3	·	·
CN(C(=O)CSc1nccc(=O)[nH]1)C1CCCCC1	·	-1.3	38.4*	7.6	-2.1	-13.7
CCCCCCCCN1C(=O)[C@H](CC(=O)N2CCN(C(=O)C3CC3)CC2)C[C@@]2(C(=O)OC)CC(C)(C)CC=C12	·	·	30.6*	·	·	18.9
COc1cc(C=NNC(=O)c2ccccn2)ccc1OC(=O)c1ccc(Br)cc1	·	·	·	3.3	·	·
O=C(NCCO)C(=O)c1c(-c2ccc(Cl)cc2)cc2ccccn12	2.7	1.7	-1.1	10.6	0.3	·
